From PubChem BioAssay (NCI)
About 83,000 compounds went through this panel and 20% of them were active in at least one assay; those are over-represented in the sample as a whole.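 In brief: 96-well plates, 48 h treatment, single concentration, percent growth endpoint.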 A number with no mark means an inactive call. The source made the active and inactive calls. Rule for the calls: active = growth percent below 10; inactive = the rest.

test system: HL-60(TB) leukemia; assay: NCI-60 one-dose screen, 48 h (100 = growth as untreated, 0 = no growth, -100 = all killed); details: 10 µM unless noted

Structure (SMILES) | growth
Fc1ccccc1C1c2ccccc2-c2nccn21 (stereo not given) | 76.5%
CCCCC(=O)N/N=C/c1cc(I)cc(I)c1O | 4.46% (active)
Oc1ccccc1C=NCC1CCC(CN=Cc2ccccc2O)CC1 (stereo not given) | 123%
N#Cc1cccc(-c2ccc3c(c2)NC(=O)/C3=C\c2ccc[nH]2)c1 | 64.8%
Cc1nn(-c2ccccc2)c(N)c1N=C1NC(=O)/C(=C/c2ccc(Br)cc2)S1 | 77.9%
COc1ccc2c3c([nH]c2c1)C(=O)c1nc(C)ccc1C3=O | 59%
CC(=O)CC(c1cccs1)c1c(-c2ccccc2)[nH]c2ccccc12 (stereo not given) | 99.8%
Cc1cc(Nc2nc(-c3ccc(F)cc3)nc3ccccc23)n[nH]1 | 39%
O=C1NC(=O)c2cc([N+](=O)[O-])cc3cccc1c23 | 135%
C=CCn1c(SCC(=O)Nc2ccc(C(=O)/C=C/c3cc(OC)c(OC)c(OC)c3)cc2)nnc1-c1cc(-c2ccc(OC)cc2)nc2ccccc12 | 96.4%
CCOC(=O)c1nn(C2CCCCO2)c2ccc(NC(=O)Cn3nnc4ccccc43)cc12 (stereo not given) | 98.8%
COc1cc2nc(-c3cccc4cccnc34)nc(NC3CCN(Cc4ccccc4)CC3)c2cc1OC | -63.4% (active)
Nc1ncnc2c1N=C(c1ccc(Cl)cc1)CC(c1ccc3c(c1)OCO3)N2 (stereo not given) | 90.7%
N#Cc1c(NC(=O)c2ccc(Br)cc2)sc2c1CCCC2 | 14.1%
Nc1c(C(=O)Nc2ccccn2)sc2nc3c(cc12)C(=O)CCC3 | 5.15% (active)
CCNc1ncnc2c1cnn2C1CCCO1 (stereo not given) | 92.5%
O=c1cc(NC2CCN(CCCc3ccccc3)CC2)c2cc(Cl)ccc2o1 | -7.02% (active)
O=CNc1ccc2c(c1)Cc1cc([N+](=O)[O-])ccc1-2 | 17.7%
CNC(=O)c1nn(C)c2c1C(C)(C)Cc1cnc(Nc3ccc(N4CCN(C)CC4)cc3)nc1-2 | -27% (active)
COc1ccc(C2CC(c3ccc4c(c3)OCO4)=Nc3c(N)ncnc3N2)cc1 (stereo not given) | 99.3%

Structure (SMILES) | growth
Nc1cc2ccncc2c2ccccc12 | 90%
COc1ccc(NC(=O)c2ccc(Cl)cc2Cl)cc1 | 103%
COc1ccc2c(c1)/C(=C/c1c(-c3cc(OC)c(OC)c(OC)c3Br)nc3sccn13)C(=O)N2 | 77.1%
CN(C)c1nc(N)c(N=O)c(N)n1 | 106%
Cc1ccc(C2CC(c3cccc(Nc4ccncc4)c3)=NN2c2cc(Cl)cc(Cl)c2)cc1 (stereo not given) | 14.8%
OC(c1cc2c(Cl)cc(Cl)cc2c2cc(C(F)(F)F)ccc12)C1CCCCN1 (stereo not given) | -39.1% (active)
Clc1cccc(Cl)c1Cn1c(-c2cncs2)nc2ccccc21 | 56.6%
Cc1ccc(C(=O)c2sc3nc4c(cc3c2N)CCCC4)c(C)c1 | -3.28% (active)
C1CN(CC2CCC(CN3CCOCC3)O2)CCO1 (stereo not given) | 87%
O=C(Nc1ccccc1O)c1ccccc1Nc1ccnc(C(F)(F)F)c1 | 68.3%
O=[N+]([O-])c1ccc2[nH]c3nccc(NCc4cccc(Cl)c4)c3c2c1 | 82.9%
COc1cc(-c2cccc([N+](=O)[O-])c2)c(-c2nc(-c3ccccc3)c(-c3ccccc3)n2C2CC2)cc1OC | 9.63% (active)
NC(=O)c1c(NC(=O)c2ccc(Cl)cc2)sc2c1CCC(=O)C2 | 48.6%
N#C/C(=C\c1cccc2cnccc12)n1nnc2cccc(F)c21 | 1.65% (active)
C=C(c1ccc(C(=O)NCCCn2ccnc2)cc1)c1cc2c(cc1C)C(C)(C)CCC2(C)C | -47.5% (active)
Cc1c(C(=O)OCCO)cc(-c2ccc(Cl)cc2)n1-c1ccc(Cl)cc1Cl | 59.7%
CC(=O)c1cccc(N(C)S(=O)(=O)c2ccc(C)cc2)c1 | 88.8%
CN(C)CCS(=O)(=O)Nc1cc(-c2ccc3ncc(C#N)c(Nc4ccc(F)c(Cl)c4)c3c2)cnc1Cl | -28.4% (active)
CCCCCCC/C=C/[C@H]1O[C@]2(O)C(=O)C=C3C[C@@H](O[C@@H]4O[C@H](CO)[C@@H](O)C(O)[C@@H]4O)C[C@@H]3[C@H]2C=C1C (stereo not given in full) | -46.4% (active)
Cc1ccc(S(=O)(=O)NCCCNc2cc(-c3cn(C(C)(C)C)nc3-c3cccc(O)c3)ccn2)cc1 | 66.6%
